Results published in PubChem BioAssay (NCATS).
Several values for one entry are separate records, joined by “and”; a condition that tells them apart may be missing. Equal entries are not always repeated. Records with an inconclusive call do not appear. Activity calls are given as the source filed them. Unless noted, calls follow the shape of the dose curve; as a rule, active = well fitted curve in the direction sought with a large enough effect; inconclusive = small, poorly fitted or top-dose-only effect, or another doubt; inactive = no such curve, though single readings can be large; an effect the other way counts as inactive or inconclusive.

What was measured:
[1] = target: ATPase family AAA domain-containing protein 5 (Homo sapiens) (UniProt Q96QE3); assay: Validation screen for small molecules that inhibit ELG1-dependent DNA repair in human embryonic kidney (HEK293T) cells expressing luciferase-tagged ELG1 (AID 493107);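 also: cells co-treated with the DNA-damaging agent 5-fluorouridine alongside compound; series mostly up to about 46 µM; % is scaled to controls: 0 for no effect and ±100 for the full control effect; inhibitors lower the ELG1-luciferase luminescence signal; nearly all actives have a fitted effect of over 70% in size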
ATPase family AAA domain-containing protein 5 (Homo sapiens), sequence (Q96QE3 whole entry, looked up, the tested form may be a part): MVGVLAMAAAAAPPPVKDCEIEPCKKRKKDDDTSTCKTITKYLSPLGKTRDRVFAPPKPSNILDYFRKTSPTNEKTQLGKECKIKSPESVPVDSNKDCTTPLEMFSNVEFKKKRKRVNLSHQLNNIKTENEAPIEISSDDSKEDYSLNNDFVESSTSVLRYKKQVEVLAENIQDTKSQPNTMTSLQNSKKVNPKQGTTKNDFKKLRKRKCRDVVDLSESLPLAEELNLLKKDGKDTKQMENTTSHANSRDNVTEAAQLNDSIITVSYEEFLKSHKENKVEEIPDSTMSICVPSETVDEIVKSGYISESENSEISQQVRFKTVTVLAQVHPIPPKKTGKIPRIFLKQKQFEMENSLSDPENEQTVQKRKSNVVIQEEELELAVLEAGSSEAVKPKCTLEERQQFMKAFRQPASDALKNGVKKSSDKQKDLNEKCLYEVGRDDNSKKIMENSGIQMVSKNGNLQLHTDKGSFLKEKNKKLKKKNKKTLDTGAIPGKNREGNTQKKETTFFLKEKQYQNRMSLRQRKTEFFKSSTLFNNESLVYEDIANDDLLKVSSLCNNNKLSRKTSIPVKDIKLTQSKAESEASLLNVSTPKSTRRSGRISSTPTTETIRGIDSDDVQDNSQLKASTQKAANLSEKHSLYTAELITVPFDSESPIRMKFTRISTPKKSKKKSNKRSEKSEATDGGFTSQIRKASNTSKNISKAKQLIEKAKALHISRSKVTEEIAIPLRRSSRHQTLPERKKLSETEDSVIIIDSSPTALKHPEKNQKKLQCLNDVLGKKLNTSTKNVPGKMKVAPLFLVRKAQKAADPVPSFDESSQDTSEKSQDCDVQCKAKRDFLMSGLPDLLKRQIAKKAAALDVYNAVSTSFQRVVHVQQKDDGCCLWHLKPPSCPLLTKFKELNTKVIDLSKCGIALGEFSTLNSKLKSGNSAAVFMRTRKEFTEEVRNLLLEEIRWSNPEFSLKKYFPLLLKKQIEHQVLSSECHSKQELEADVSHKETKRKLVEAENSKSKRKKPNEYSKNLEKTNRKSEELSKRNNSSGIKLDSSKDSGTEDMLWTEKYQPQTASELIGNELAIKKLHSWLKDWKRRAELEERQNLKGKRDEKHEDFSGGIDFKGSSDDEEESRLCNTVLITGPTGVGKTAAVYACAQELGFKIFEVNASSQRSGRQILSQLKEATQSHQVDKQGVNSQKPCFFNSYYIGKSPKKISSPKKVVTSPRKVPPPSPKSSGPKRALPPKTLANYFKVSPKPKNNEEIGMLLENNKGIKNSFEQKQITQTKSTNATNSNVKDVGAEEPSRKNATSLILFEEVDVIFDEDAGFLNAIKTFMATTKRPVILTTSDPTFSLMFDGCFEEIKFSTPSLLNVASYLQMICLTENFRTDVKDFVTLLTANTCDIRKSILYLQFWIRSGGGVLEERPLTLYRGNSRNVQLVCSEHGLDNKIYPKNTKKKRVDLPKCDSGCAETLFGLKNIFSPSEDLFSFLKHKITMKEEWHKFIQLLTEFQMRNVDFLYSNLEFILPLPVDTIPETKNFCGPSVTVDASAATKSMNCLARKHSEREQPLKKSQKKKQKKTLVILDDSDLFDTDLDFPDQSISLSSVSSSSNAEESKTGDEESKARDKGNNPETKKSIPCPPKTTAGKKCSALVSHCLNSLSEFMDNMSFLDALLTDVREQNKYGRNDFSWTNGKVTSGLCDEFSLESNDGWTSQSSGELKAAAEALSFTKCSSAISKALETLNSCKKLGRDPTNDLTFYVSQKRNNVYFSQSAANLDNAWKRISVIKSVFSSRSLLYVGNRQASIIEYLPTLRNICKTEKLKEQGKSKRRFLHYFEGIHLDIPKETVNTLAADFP
Outline: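 ELG1-luciferase HEK293T reporter; 5-fluorouridine + compound/DMSO, 16 hr, 37 °C, 5% CO2; ONE-Glo 30 min RT; luminescence read, qHTS format.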

[2] = target: Thyrotropin-releasing hormone receptor (Homo sapiens) (UniProt P34981); assay: qHTS for Small Molecule Agonists and Allosteric Enhancers of Human TRH Receptor: Validation Screen for Agonists (AID 493127;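 active = calcium activation more than 3 SD above the typical response in the agonist read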;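 also: intracellular calcium rise by fluo-8 fluorescence before TRH EC20 addition; 0% is about no effect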); conditions: TRH receptor agonist cell assay; at 2 µM; hits give high values
Outline: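 Read-out: intracellular calcium release measured kinetically by FDSS (fluo-8, ex 480/em 530 nm), 1 reading/s after a 10-cycle baseline. TRHR cells, 2000/well, cultured 18 h at 33.5C, dye-loaded at room temp. Compound-evoked positive calcium signal flags agonists.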

[3] = qHTS for Inhibitors of Cell Surface uPA Generation: Validation Assay (AID 493164);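 also: RAW 264.7 macrophage cells exposed to compound for 18 h; 0% is about no effect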
Outline: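 Compounds are titrated over seven points (2.45 nM–38.3 uM final) onto pre-plated RAW 264.7 cells and incubated for 18 h. Retained intracellular ATP, measured with ATP-Lite, indicates blocked lethal factor entry.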

[4] = target: Galactokinase (Homo sapiens) (UniProt P51570); assay: qHTS Validation Assay for Inhibitors of Human Galactokinase (GALK) (AID 493189); also: 0% is about no effect
Galactokinase (Homo sapiens), sequence (P51570 whole entry, looked up): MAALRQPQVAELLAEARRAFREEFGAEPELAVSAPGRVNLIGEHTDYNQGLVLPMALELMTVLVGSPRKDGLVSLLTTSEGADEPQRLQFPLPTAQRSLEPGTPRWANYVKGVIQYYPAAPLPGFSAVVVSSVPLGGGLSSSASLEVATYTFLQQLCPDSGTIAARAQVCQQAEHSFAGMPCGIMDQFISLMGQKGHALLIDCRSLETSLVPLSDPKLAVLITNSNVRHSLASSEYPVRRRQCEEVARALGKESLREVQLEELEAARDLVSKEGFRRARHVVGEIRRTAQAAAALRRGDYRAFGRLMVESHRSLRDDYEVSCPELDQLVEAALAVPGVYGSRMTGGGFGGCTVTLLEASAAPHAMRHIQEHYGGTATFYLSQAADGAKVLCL
Outline: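 Compounds were pin-transferred into ATP buffer, then GALK-galactose mix was added (final 5 nM enzyme, 100 uM galactose, 35 uM ATP). After 1 h at room temperature, remaining ATP was measured luminescently.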

[5] = Validation screen for small molecules that induce DNA re-replication in SW480 colon adenocarcinoma cells (AID 504364); also: 0% is about no effect
Outline: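 Read-out: total Hoechst intensity of nuclei by fluorescence scanning imager; hits raise the fraction of nuclei with elevated DNA content. Cells received compound for 48 hr at 37 C before a 40 min stain.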

[6] = target: Peptidyl-prolyl cis-trans isomerase NIMA-interacting 1 (Homo sapiens) (UniProt Q13526); assay: qHTS Validation Assay to Find Inhibitors of Pin1 (AID 504536; active = well fitted inhibition curve with a large enough effect in the polarisation, with a control signal flat, not every such curve was filed as active; the % refers to the polarisation;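 also: 0% = full Pin1 enzyme wells and -100% = no-enzyme wells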)
Peptidyl-prolyl cis-trans isomerase NIMA-interacting 1 (Homo sapiens), sequence (Q13526 whole entry, looked up): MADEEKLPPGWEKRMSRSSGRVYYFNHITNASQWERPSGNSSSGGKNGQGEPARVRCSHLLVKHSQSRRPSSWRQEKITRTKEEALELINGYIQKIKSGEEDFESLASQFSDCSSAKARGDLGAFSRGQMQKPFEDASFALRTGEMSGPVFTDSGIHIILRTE
Outline: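 Fluorescence polarization competition: compounds (titration) displace HiFluor-488-labeled Pin1-1b peptide from Pin1 (0.3 uM final) in pH 7.5 HEPES buffer with DTT, 10 min at room temperature; %Activity normalized to no-enzyme wells, curves fitted.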

[7] = target: Phosphoglycerate kinase, glycosomal (Trypanosoma brucei brucei) (UniProt P07378); assay: qHTS Validation Assay to Find Inhibitors of Phosphoglycerate Kinase (AID 504547);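 also: control wells lack PGK and mark full inhibition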
Phosphoglycerate kinase, glycosomal (Trypanosoma brucei brucei), sequence (P07378 whole entry, looked up): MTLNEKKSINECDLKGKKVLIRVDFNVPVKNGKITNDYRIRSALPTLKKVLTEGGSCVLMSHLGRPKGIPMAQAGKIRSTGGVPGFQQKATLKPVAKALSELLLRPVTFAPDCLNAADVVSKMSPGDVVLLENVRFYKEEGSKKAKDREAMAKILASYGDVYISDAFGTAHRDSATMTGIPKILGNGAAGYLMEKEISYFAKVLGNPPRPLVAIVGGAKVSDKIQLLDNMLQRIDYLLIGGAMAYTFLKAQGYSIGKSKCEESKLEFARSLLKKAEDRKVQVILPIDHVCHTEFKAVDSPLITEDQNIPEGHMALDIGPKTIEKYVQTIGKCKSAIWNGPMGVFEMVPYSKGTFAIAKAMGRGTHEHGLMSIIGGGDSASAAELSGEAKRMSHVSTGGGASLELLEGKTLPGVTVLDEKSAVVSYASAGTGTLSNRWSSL
Outline: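 Compounds are pinned into the substrate/PGK mixture, and GAPDH (100nM final) is added to start the reaction by producing 1,3-BPG. After 60 minutes at room temperature, Kinase-Glo Plus is added and luminescence is measured 10 minutes later.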

[8] = target: phosphoglycerate mutase (Leishmania major) (UniProt Q4Q090); assay: qHTS Validation Assay to Find Inhibitors of Phosphoglycerate Mutase (AID 504548);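 also: end-point luminescence from Kinase-GloPlus after the PGAM reaction; series mostly up to about 58 µM; % is scaled to controls: 0 for no effect and ±100 for the full control effect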
Outline: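 Inhibition of L. major PGAM was assessed by Kinase-GloPlus luminescence following a 45-minute room-temperature reaction with enzyme at 1.25nM final.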

[9] = Inducers of the Endoplasmic Reticulum Stress Response (ERSR) in human glioma: Validation (AID 504836); also: 0% is about no effect
Outline: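 Stably transfected U87-MG glioma cells carrying a GRP78-based luciferase sensor; 16 h compound incubation. Luminescence end-point read 10 min after Bright-Glo addition at room temperature.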

[10] = target: Ubiquitin carboxyl-terminal hydrolase 1 (Homo sapiens) (UniProt O94782); assay: Inhibitors of USP1/UAF1: Pilot qHTS (AID 504865);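 also: rhodamine fluorescence freed from ubiquitin-rhodamine substrate followed over time; top concentration of the series differs between compounds; % is scaled to controls: 0 for no effect and ±100 for the full control effect; nearly all actives have a fitted effect of over 35% in size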
Ubiquitin carboxyl-terminal hydrolase 1 (Homo sapiens), sequence (O94782 whole entry, looked up): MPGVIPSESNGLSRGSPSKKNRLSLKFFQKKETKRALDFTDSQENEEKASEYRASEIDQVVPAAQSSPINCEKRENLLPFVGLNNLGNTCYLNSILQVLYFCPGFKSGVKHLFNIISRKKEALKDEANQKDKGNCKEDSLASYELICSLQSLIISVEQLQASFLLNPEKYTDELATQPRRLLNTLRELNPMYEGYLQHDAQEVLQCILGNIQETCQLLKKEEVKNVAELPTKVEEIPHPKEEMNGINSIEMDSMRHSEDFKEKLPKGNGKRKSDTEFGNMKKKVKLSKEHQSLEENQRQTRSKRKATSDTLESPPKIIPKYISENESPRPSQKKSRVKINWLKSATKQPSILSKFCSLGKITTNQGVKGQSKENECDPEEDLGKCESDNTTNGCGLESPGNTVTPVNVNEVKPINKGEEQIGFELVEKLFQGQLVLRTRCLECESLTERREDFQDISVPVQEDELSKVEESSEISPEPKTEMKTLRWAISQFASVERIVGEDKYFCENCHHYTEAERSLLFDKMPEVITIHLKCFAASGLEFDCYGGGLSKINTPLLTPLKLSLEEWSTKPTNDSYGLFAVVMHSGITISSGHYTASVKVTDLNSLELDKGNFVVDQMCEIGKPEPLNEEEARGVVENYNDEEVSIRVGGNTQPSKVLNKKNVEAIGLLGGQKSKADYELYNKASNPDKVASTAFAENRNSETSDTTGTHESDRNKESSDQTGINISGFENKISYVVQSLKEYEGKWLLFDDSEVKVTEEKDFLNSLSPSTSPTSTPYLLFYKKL
Outline: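 Kinetic fluorescence assay: 1nM USP1/UAF1, 15 min compound preincubation, then 150nM Ub-Rho; 480/540 nm.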

[11] = qHTS for Inhibitors of ATXN expression: Validation of Cytotoxic Assay (AID 588349); also: % is scaled to controls: 0 for no effect and ±100 for the full control effect
Outline: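 Cytotoxicity counter-screen: HEK293 cells exposed to compound titrations, 72 hr, 37 degrees C. Read-out is intracellular ATP (CellTiter Glo luminescence) as a viability measure.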

[12] = qHTS for Inhibitors of ATXN expression: Validation (AID 588378); also: series mostly up to about 57 µM; % is scaled to controls: 0 for no effect and ±100 for the full control effect; nearly all actives have a fitted effect of over 75% in size
Outline: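 Validation of ATXN2 expression inhibitors uses a cell-based luciferase fusion reporter in HEK293 cells, with 24 h compound exposure and paired viability (fluorescence) and reporter (luminescence) end-point reads.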

[13] = target: Estrogen receptor (Homo sapiens) (UniProt P03372); assay: qHTS assay for small molecule antagonists of estrogen receptor alpha signaling (AID 588513; active = well fitted curve in the direction sought with a large enough effect in the signal ratio, with a control signal flat, not every such curve was filed as active; the % refers to the signal ratio; also: % is scaled to controls: 0 for no effect and ±100 for the full control effect)
Outline: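 Cells were plated at 5000/well and incubated 4 h at 37 C. Compounds were added as 1:2 dilution series, duplicates. 17-beta-estradiol (0.5nM final) was added for 18 h before CCF4 detection.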

[14] = target: Estrogen receptor (Homo sapiens) (UniProt P03372); assay: qHTS assay for small molecule agonists of estrogen receptor alpha signaling (AID 588514; calls by dose curve;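 also: 0% = vehicle only and 100% = reference agonist; nearly all actives have a fitted effect of over 70% in size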)
Outline: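 Read-out: CCF4 fluorescence from a beta-lactamase reporter in ER-alpha-UAS-bla HEK 293 cells after 18 hrs of compound exposure at 37 C. Normalized to 20 nM 17-beta-estradiol (100%) and DMSO (0%).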

[15] = target: Glucocorticoid receptor (Homo sapiens) (UniProt P04150); assay: qHTS assay for small molecule agonists of glucocorticoid receptor signaling (AID 588532; active = well fitted curve in the direction sought with a large enough effect in the signal ratio, with a control signal flat; the % refers to the signal ratio;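 also: 100% = dexamethasone at 0.1 µM and 0% = DMSO only wells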); conditions: HeLa MMTV-bla, beta-lactamase ratio, agonist, 18 h; hits give high values; percent of dexamethasone control, DMSO zero
Glucocorticoid receptor (Homo sapiens), sequence (P04150 whole entry, looked up): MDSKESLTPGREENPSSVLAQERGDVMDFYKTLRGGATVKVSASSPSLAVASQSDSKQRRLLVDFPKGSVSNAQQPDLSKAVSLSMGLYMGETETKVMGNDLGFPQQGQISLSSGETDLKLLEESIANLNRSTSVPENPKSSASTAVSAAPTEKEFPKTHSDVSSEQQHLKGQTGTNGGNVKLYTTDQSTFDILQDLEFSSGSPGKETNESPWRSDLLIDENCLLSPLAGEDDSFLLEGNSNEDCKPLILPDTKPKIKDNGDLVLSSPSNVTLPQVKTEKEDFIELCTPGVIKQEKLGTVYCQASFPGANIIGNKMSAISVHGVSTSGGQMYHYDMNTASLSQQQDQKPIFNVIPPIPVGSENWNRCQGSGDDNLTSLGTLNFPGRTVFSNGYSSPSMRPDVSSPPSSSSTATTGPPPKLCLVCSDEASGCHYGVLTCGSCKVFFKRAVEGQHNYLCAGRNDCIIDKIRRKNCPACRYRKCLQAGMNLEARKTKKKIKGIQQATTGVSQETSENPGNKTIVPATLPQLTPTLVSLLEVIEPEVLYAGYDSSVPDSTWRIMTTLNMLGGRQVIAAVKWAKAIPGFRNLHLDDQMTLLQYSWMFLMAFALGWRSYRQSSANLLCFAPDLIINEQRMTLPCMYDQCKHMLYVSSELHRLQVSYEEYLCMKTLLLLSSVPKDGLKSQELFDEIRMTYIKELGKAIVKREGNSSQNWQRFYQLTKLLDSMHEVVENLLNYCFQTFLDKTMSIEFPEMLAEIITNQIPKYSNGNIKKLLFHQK
Outline: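 MMTV-bla HeLa beta-lactamase reporter cells in 1% charcoal/dextran FBS medium, compounds up to 92 uM for 18 h at 37 C, CCF4 readout; normalized to 0.1 uM dexamethasone (100%), EC50 and efficacy from Hill fits.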

[16] = target: Bile acid receptor (Homo sapiens) (UniProt Q96RI1); assay: qHTS assay for small molecule antagonists of farnesoid X receptor signaling (AID 588526; calls by dose curve; also: % is scaled to controls: 0 for no effect and ±100 for the full control effect)
Bile acid receptor (Homo sapiens), sequence (Q96RI1 whole entry, looked up): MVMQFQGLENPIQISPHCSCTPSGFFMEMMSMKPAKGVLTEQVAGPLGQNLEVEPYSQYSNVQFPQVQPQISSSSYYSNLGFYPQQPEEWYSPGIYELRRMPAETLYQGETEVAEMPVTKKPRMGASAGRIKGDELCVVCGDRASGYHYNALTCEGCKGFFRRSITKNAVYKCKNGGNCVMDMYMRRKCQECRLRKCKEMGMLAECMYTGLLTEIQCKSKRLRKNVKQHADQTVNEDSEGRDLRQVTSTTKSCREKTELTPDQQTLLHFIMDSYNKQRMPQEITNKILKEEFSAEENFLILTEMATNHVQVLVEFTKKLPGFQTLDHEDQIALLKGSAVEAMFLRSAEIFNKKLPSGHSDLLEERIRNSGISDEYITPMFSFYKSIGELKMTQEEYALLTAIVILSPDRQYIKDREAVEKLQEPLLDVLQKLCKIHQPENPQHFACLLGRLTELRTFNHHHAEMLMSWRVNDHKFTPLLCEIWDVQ
Outline: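 Antagonist mode: titrated compounds tested against chenodeoxycholic acid stimulation (normalized to 50 uM CDCA and DMSO) in GeneBLAzer HEK293T cells for 16 h. Beta-lactamase read by CCF4 fluorescence; IC50 from Hill fits.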

[17] = target: Bile acid receptor (Homo sapiens) (UniProt Q96RI1); assay: qHTS assay for small molecule agonists of farnesoid X receptor signaling (AID 588527; calls by dose curve;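 also: series mostly up to about 77 µM; 0% = vehicle basal and 100% = reference agonist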); conditions: HEK293T FXR-UAS-bla, beta-lactamase ratio, 16 h; hits give high values
Outline: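 Quantitative HTS used FXR-UAS-bla HEK293T cells with 16 h compound incubation at 37 C. EC50 values came from concentration-response curves normalized to chenodeoxycholic acid.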

CC(C)(C)NCC(O)c1ccccc1Cl (stereo not drawn)
inactive: outcome [1] | activation [2] 0.312% | outcome [3] | outcome [4] | outcome [5] | outcome [6] | outcome [7] | outcome [8] | outcome [9] | Potency [10] | outcome [11] | outcome [12]

NCCc1ccc(O)cc1
inactive: outcome [1] | activation [2] 1.31% | outcome [3] | outcome [4] | outcome [5] | outcome [6] | outcome [7] | outcome [8] | outcome [9] | Potency [10] | outcome [11] | outcome [12] | outcome [13] | Potency [14] | activation [15] 18.1%

CN1C(=O)CCS(=O)(=O)C1c1ccc(Cl)cc1 (stereo not drawn)
inactive: outcome [1] | outcome [3] | outcome [4] | outcome [5] | outcome [6] | outcome [7] | outcome [8] | outcome [9] | Potency [10] | outcome [11] | outcome [12]

Cc1nc2ccccn2c(=O)c1CCN1CCC(C(=O)c2ccc(F)cc2)CC1
inactive: outcome [9]

O=P1(N(CCCl)CCCl)NCCCO1 (stereo not drawn)
inactive: outcome [1] | activation [2] -0.25% | outcome [3] | outcome [4] | outcome [5] | outcome [6] | outcome [7] | outcome [8] | outcome [9] | Potency [10] | outcome [11] | outcome [12] | outcome [13] | Potency [14] | Potency [16] | activation [17] -1.19% and 1.86% | activation [15] 2.61% and 1.05%

NC(=O)c1cnccn1
inactive: outcome [9]

CNC[C@H](O)c1cccc(O)c1
inactive: outcome [9]

COCCOC(=O)C1=C(C)NC(C)=C(C(=O)OC(C)C)C1c1cccc([N+](=O)[O-])c1 (stereo not drawn)
inactive: outcome [9]

CCOC(=O)[C@H](CCc1ccccc1)N[C@@H](C)C(=O)N1[C@H](C(=O)O)C[C@H]2CCCC[C@@H]21
inactive: outcome [9]

CC(NC(C)(C)C)C(=O)c1cccc(Cl)c1 (stereo not drawn)
inactive: outcome [1] | activation [2] -0.188% | outcome [3] | outcome [4] | outcome [5] | outcome [6] | outcome [7] | outcome [8] | outcome [9] | Potency [10] | outcome [11] | outcome [12]

O=C(O)CCCc1ccc(N(CCCl)CCCl)cc1
inactive: outcome [1] | activation [2] -4.56% | outcome [3] | outcome [4] | outcome [5] | outcome [6] | outcome [7] | outcome [8] | outcome [9] | Potency [10] | outcome [11] | outcome [12] | outcome [13] | Potency [14] | Potency [16] | activation [17] -2.97% and 0.833%
